Laboratory results from PubChem BioAssay (EPA / NIEHS).
Records with an inconclusive call do not appear. Calls of active or inactive are those of the source. Rule for the calls, unless noted: active = hit-call score of the fitted dose curve at least 0.9, where 1 is the maximum; inactive = score below 0.9.

What was measured:
[1] = read-out: Vascular cell adhesion molecule 1 (VCAM1), VCAM1 (gene 7412); assay: BSK_LPS_VCAM1: BioMAP Diversity Plus: LPS Assay for Vascular cell adhesion molecule 1 (VCAM1) Biomarker Activity (AID 2283086); conditions: primary human HUVEC with PBMC; actives raise or lower the signal
How it was run: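 Primary human vascular co-culture (umbilical vein endothelium plus PBMC) stimulated with LPS received chemical; 24 h later VCAM-1 was read by ELISA. Overt cytotoxicity was assessed by sulforhodamine B staining of parallel cultures at the same time point.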

CD38, CD38 (gene 952) = assay: BSK_SAg_CD38: BioMAP Diversity Plus: SAg Assay for CD38 Biomarker Activity (AID 2283087); conditions: primary human HUVEC with PBMC; actives raise or lower the signal
How it was run: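 Fluorescence ELISA of cell-surface CD38 served as the read-out, with either increase or decrease fitted against DMSO controls. Cells were a human umbilical vein endothelium plus PBMC co-culture under SEB/TSST-1 stimulation, measured 24 h after dosing.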

CD40, CD40 (gene 958) = assay: BSK_SAg_CD40: BioMAP Diversity Plus: SAg Assay for CD40 Biomarker Activity (AID 2283088); conditions: primary human HUVEC with PBMC; actives raise or lower the signal
How it was run: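 HUVEC plus PBMC co-culture, superantigen-activated, with CD40 read by ELISA 24 h after dosing. Curves fitted in both directions against DMSO. Overt cytotoxicity checked by parallel SRB total-protein staining.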

CD69, CD69 (gene 969) = assay: BSK_SAg_CD69: BioMAP Diversity Plus: SAg Assay for CD69 Biomarker Activity (AID 2283089); conditions: primary human HUVEC with PBMC; actives raise or lower the signal;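 for AC50: cell surface CD69 protein quantified by ELISA with fluorescence detection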
How it was run: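 Primary human vascular co-culture (umbilical vein endothelium with peripheral blood mononuclear cells) exposed to test chemical for 24 h. CD69 levels quantified by fluorescence ELISA; DMSO served as negative control for bidirectional fitting.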

[2] = read-out: Monocyte Chemoattractant Protein-1 (MCP1), CCL2 (gene 6347); assay: BSK_SAg_MCP1: BioMAP Diversity Plus: SAg Assay for Monocyte Chemoattractant Protein-1 (MCP1) Biomarker Activity (AID 2283090); conditions: primary human HUVEC with PBMC; actives raise or lower the signal
How it was run: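 MCP-1 levels in the endothelial–PBMC SAg co-culture were quantified by ELISA at 24 h post-dosing; both increases and decreases versus DMSO scored. Cytotoxicity monitored by SRB total protein in parallel cultures.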

[3] = read-out: E-selectin (Homo sapiens) (UniProt P16581); assay: BSK_SAg_Eselectin: BioMAP Diversity Plus: SAg Assay for Eselectin Biomarker Activity (AID 2283091); conditions: primary human HUVEC with PBMC; actives raise or lower the signal
How it was run: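 Human umbilical vein endothelial cells co-cultured with peripheral blood mononuclear cells, SAg system. E-selectin is measured by ELISA 24 h after dosing and fitted bidirectionally against DMSO. Cytotoxicity is checked by SRB staining of parallel cultures.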

[4] = read-out: Monokine induced gamma interferon (MIG), CXCL9 (gene 4283); assay: BSK_SAg_MIG: BioMAP Diversity Plus: SAg Assay for Monokine induced gamma interferon (MIG) Biomarker Activity (AID 2283092); conditions: primary human HUVEC with PBMC; actives raise or lower the signal
How it was run: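 Endothelial cells and PBMC were co-cultured, exposed to test chemicals, and sampled 24 h later. MIG was measured by ELISA, and responses were fitted in both directions relative to DMSO.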

[5] = BSK_SAg_PBMCCytotoxicity: PBMC Cytotoxicity Assessment in the BioMAP Diversity Plus: SAg Assay (AID 2283093); conditions: primary human HUVEC with PBMC;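 note: PBMC viability measured as Alamar Blue reduction fluorescence at 546/580 nm; fitted both ways against DMSO so a hit may be loss or gain of signal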;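 for AC50: PBMC superantigen activated with SEB plus TSST-1 one hour after compound addition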
How it was run: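 HUVEC/PBMC co-culture; PBMC exposed to chemical 1 h before SEB and TSST-1 activation (20 ng/mL each), incubated 90 h, then Alamar Blue 6 h, fluorescence 546/580 nm. Bidirectional fit versus DMSO baseline.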

[6] = BSK_SAg_Proliferation: Cell Proliferation Assessment in the BioMAP Diversity Plus: SAg Assay (AID 2283095); conditions: primary human HUVEC with PBMC;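 note: relative cell number as total protein by SRB absorbance in sub-confluent culture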
How it was run: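 Readout is SRB-stained protein (560 nm) in a primary human HUVEC and PBMC co-culture; sub-confluent cultures are read at 96 h. Activity is fitted bidirectionally using DMSO as baseline.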

[7] = BSK_SAg_SRB: Viability Assessment in the BioMAP Diversity Plus: SAg Assay (AID 2283096); conditions: primary human HUVEC with PBMC;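 note: cells read one day after compound addition; hits may be either gain or loss of signal compared with DMSO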
How it was run: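 Human umbilical vein endothelial cells co-cultured with PBMC, read 24 h after compound dosing. Total protein measured by sulforhodamine B staining (0.1% SRB after 10% TCA fixation, absorbance 560 nm); bidirectional fit versus DMSO baseline.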

[8] = read-out: Interleukin-8 (IL8), CXCL8 (gene 3576); assay: BSK_SAg_IL8: BioMAP Diversity Plus: SAg Assay for Interleukin-8 (IL8) Biomarker Activity (AID 2283094); conditions: primary human HUVEC with PBMC; actives raise or lower the signal
How it was run: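 In this co-culture of human umbilical vein endothelium with peripheral blood mononuclear cells, IL-8 is assayed by ELISA at 24 h. DMSO serves as baseline for bidirectional curve fitting.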

[9] = target: human CYP2D6, CYP2D6 (gene 1565) (UniProt P10635); assay: NVS_ADME_hCYP2D6: NovaScreen (NVS) CYP450-related Enzyme Activity (ADME) Assay for human CYP2D6 (AID 2283107; active = hit-call score of the fitted dose curve at least 0.9, where 1 is the maximum)
human CYP2D6, CYP2D6 (gene 1565), sequence (P10635 whole entry, looked up): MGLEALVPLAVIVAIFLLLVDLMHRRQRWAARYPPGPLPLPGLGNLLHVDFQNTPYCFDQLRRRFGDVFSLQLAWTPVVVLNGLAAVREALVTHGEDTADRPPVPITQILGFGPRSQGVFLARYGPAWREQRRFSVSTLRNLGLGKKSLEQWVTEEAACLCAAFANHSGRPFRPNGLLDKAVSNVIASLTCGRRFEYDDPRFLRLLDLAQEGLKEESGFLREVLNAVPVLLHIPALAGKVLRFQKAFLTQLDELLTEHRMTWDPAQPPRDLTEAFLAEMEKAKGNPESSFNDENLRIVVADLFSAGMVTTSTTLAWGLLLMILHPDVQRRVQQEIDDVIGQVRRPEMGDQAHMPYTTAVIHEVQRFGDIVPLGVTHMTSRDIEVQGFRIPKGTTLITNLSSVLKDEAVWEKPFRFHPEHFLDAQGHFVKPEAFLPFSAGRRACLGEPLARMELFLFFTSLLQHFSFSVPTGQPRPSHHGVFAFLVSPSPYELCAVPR
How it was run: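 Cell-free assay using recombinant human CYP2D6 expressed in insect cells, with a fluorogenic substrate read after 1 h. Primary screen in duplicate at 10 uM; actives followed up in concentration series. Loss of signal fitted relative to acetonitrile.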

[10] = target: Cytochrome P450 2C19 (Homo sapiens) (UniProt P33261); assay: NVS_ADME_hCYP2C19: NovaScreen (NVS) CYP450-related Enzyme Activity (ADME) Assay for human CYP2C19 (AID 2283113; active = hit-call score of the fitted dose curve at least 0.9, where 1 is the maximum;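 note: potency for inhibition seen as loss of fluorescent signal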)
How it was run: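 Cell-free recombinant human CYP2C19 from insect cells, fluorescent substrate; activity read by fluorescence intensity 1 h after dosing. Primary screen in duplicate at 10 uM; actives retested in concentration series. Signal loss versus acetonitrile negative control.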

[11] = target: human CYP2C9, CYP2C9 (gene 1559) (UniProt P11712); assay: NVS_ADME_hCYP2C9: NovaScreen (NVS) CYP450-related Enzyme Activity (ADME) Assay for human CYP2C9 (AID 2283108; active = hit-call score of the fitted dose curve at least 0.9, where 1 is the maximum)
human CYP2C9, CYP2C9 (gene 1559), sequence (P11712 whole entry, looked up): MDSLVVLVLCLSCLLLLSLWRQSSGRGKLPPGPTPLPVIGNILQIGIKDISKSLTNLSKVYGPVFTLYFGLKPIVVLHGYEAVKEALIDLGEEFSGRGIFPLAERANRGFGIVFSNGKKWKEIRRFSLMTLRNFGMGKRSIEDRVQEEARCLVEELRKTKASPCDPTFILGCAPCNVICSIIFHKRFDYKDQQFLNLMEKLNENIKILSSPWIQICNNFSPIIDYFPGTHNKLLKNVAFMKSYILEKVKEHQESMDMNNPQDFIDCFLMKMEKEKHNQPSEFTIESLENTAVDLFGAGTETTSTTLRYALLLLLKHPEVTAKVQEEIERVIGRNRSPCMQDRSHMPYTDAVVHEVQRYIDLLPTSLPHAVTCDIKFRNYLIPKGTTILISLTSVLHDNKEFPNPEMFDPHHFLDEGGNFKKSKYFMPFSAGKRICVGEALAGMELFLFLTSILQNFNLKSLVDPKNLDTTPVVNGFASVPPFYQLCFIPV
How it was run: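 Recombinant human CYP2C9 expressed in SF9 cells, fluorogenic substrate, fluorescence read 0.75 h after dosing. Chemicals first run in duplicate at 10 uM, with actives followed in concentration series; loss of signal versus acetonitrile baseline.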

[12] = target: human Acid Phosphatase 1 (ACP1), ACP1 (gene 52) (UniProt P24666); assay: NVS_ENZ_hACP1: NovaScreen (NVS) Enzymatic Assay for human Acid Phosphatase 1 (ACP1) (AID 2283136; active = hit-call score of the fitted dose curve at least 0.9, where 1 is the maximum)
human Acid Phosphatase 1 (ACP1), ACP1 (gene 52), sequence (P24666 whole entry, looked up): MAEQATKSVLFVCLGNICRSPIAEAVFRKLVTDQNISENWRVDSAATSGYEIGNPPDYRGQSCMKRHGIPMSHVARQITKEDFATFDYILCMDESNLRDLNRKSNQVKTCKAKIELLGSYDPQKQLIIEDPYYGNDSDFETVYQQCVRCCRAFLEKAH
How it was run: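 Recombinant enzyme expressed in Sf9 cells, tested cell-free; activity read by fluorescence with electrophoretic mobility shift separation of substrate and product, 1.5 h after dosing. Primary screen in duplicate at 25 uM, actives then run in concentration series; loss of signal versus DMSO.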

[13] = target: human CYP2A6, CYP2A6 (gene 1548) (UniProt P11509); assay: NVS_ADME_hCYP2A6: NovaScreen (NVS) CYP450-related Enzyme Activity (ADME) Assay for human CYP2A6 (AID 2283099; active = hit-call score of the fitted dose curve at least 0.9, where 1 is the maximum)
human CYP2A6, CYP2A6 (gene 1548), sequence (P11509 whole entry, looked up): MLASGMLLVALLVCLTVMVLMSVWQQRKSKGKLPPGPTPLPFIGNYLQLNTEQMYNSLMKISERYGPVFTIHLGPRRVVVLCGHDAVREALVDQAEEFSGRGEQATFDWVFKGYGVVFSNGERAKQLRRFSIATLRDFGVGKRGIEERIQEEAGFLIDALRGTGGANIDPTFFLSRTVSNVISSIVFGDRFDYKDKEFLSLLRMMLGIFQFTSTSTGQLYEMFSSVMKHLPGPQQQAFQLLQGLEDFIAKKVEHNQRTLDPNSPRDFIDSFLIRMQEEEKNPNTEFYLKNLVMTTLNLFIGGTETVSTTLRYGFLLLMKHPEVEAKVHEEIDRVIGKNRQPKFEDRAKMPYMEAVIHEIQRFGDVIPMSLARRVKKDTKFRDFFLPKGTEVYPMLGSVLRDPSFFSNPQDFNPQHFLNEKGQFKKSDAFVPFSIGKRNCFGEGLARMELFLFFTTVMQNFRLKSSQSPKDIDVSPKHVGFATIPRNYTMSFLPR
How it was run: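 Recombinant human CYP2A6 expressed in insect cells, cell-free; fluorogenic substrate turnover read by fluorescence intensity 0.5 h after dosing. Primary screen 10 uM in duplicate, then concentration-response up to 20 uM; acetonitrile as negative control.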

[14] = target: Cytochrome P450 3A4 (Homo sapiens) (UniProt P08684); assay: NVS_ADME_hCYP3A4: NovaScreen (NVS) CYP450-related Enzyme Activity (ADME) Assay for human CYP3A4 (AID 2283110; active = hit-call score of the fitted dose curve at least 0.9, where 1 is the maximum)
Cytochrome P450 3A4 (Homo sapiens), sequence (P08684 whole entry, looked up): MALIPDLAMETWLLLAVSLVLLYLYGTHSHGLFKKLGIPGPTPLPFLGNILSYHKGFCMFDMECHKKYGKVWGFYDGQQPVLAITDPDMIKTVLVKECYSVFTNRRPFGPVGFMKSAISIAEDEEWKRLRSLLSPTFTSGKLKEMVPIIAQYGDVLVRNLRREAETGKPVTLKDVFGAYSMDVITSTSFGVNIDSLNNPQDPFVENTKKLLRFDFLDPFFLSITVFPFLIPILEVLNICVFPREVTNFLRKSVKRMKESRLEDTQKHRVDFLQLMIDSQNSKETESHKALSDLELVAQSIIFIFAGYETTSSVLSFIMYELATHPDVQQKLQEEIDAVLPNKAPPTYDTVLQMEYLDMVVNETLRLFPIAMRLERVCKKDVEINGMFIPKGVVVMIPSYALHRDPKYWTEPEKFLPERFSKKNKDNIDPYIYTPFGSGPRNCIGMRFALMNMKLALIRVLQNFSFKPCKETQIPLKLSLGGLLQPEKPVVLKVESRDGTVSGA
How it was run: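 Cell-free recombinant enzyme expressed in insect cells; fluorescent substrate turnover read after 0.33 h, acetonitrile as negative control. Primary screen in duplicate at 10 uM, actives then tested in concentration series.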

[15] = target: human CYP2B6, CYP2B6 (gene 1555) (UniProt P20813); assay: NVS_ADME_hCYP2B6: NovaScreen (NVS) CYP450-related Enzyme Activity (ADME) Assay for human CYP2B6 (AID 2283101; active = hit-call score of the fitted dose curve at least 0.9, where 1 is the maximum)
human CYP2B6, CYP2B6 (gene 1555), sequence (P20813 whole entry, looked up): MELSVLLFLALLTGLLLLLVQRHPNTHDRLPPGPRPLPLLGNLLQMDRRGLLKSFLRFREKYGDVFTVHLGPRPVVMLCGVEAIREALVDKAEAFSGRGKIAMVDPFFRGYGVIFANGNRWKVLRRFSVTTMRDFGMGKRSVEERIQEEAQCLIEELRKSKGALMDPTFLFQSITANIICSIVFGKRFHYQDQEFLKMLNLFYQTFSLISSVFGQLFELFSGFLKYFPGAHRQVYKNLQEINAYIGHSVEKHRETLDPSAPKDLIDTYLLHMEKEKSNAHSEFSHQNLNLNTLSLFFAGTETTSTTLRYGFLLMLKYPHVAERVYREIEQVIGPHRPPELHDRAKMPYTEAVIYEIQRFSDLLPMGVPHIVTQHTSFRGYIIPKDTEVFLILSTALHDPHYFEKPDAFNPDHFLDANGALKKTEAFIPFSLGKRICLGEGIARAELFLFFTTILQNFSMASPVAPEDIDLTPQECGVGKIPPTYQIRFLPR
How it was run: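 Cell-free recombinant enzyme assay with a fluorogenic substrate; fluorescence intensity read 1 hour after dosing. Loss of signal relative to acetonitrile negative control indicates inhibition. Primary screen run in duplicate at 10 uM, actives then tested in concentration series.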

Measured: AC50

E-selectin (Homo sapiens), sequence (P16581 whole entry, looked up): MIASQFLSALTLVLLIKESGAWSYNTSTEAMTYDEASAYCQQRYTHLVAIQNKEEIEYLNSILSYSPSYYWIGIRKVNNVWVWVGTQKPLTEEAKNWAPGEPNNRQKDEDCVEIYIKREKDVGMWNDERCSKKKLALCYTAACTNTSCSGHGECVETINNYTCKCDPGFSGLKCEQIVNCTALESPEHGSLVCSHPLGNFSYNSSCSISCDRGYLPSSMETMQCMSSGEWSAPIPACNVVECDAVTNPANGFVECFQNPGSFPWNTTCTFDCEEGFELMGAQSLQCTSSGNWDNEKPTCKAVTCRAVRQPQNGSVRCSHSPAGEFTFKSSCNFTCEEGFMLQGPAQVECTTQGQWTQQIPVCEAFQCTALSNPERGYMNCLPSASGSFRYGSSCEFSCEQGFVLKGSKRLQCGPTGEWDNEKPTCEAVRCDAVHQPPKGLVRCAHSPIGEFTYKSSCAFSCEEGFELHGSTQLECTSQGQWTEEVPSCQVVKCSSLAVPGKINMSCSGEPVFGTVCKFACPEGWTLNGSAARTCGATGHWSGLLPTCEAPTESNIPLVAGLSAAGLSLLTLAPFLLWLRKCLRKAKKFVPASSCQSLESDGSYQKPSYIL

CCCCC(CC)COC(=O)c1ccc(C(=O)OCC(CC)CCCC)cc1 (centres undefined)
inactive: [1] | CD38, CD38 (gene 952) | CD40, CD40 (gene 958) | CD69, CD69 (gene 969) | [2] | [3] | [4] | [5] | [6] | [7]

CCCCCCCCCCCCc1ccccc1
inactive: CD38, CD38 (gene 952) | CD69, CD69 (gene 969) | [2] | [3] | [4] | [5] | [8] | [6]
active: CD40, CD40 (gene 958) 31.8 µM

CC[C@H](C)C(=O)O[C@H]1C[C@@H](C)C=C2C=C[C@H](C)[C@H](CC[C@@H]3C[C@@H](O)CC(=O)O3)[C@H]21
active: [1] 30.8 µM | CD38, CD38 (gene 952) 29.8 µM | CD40, CD40 (gene 958) 12.5 µM | CD69, CD69 (gene 969) 13.8 µM | [2] 33.7 µM | [5] 21.7 µM | [8] 0.147 µM | [6] 4.5 µM | [7] 3.95 µM
inactive: [4]

O=c1[nH]c2ccc(S(=O)CCN3CCC(Cc4ccc(F)cc4)CC3)cc2o1 (centres undefined)
active: [9] 1.3 µM
not listed: [7] | [10] | [11] | [12] | [13] | [14] | [15]
inactive: all other assays above

CC(C)CCCCCCOC(=O)c1ccc(C(=O)OCCCCCCC(C)C)c(C(=O)OCCCCCCC(C)C)c1
inactive: CD38, CD38 (gene 952) | CD40, CD40 (gene 958) | CD69, CD69 (gene 969) | [2] | [3] | [4] | [5] | [8] | [6]

Clc1nc(Cl)c(Cl)c(Cl)c1Cl
inactive: [5] | [7]
active: CD38, CD38 (gene 952) 34.4 µM | CD40, CD40 (gene 958) 30 µM | CD69, CD69 (gene 969) 26.3 µM | [2] 31.4 µM | [3] 25.1 µM | [4] 31.2 µM | [8] 14.4 µM | [6] 23.3 µM

CCn1nc(Cc2ccccc2)cc1C1CCN(C[C@H]2C[C@H](N(C)[C@@H](C(=O)O)C(C)C)C[C@@H]2c2cccc(F)c2)CC1
inactive: CD38, CD38 (gene 952) | CD40, CD40 (gene 958) | CD69, CD69 (gene 969) | [2] | [3] | [4] | [5] | [8] | [6]

O=C(O)CC(O)C(=O)O (centres undefined)
active: [10] 12.9 µM
not listed: [9] | [11] | [12] | [13] | [14] | [15]
inactive: all other assays above

Cc1ccc(N)cc1O
active: [3] 6.15 µM | [5] 9.99 µM | [6] 8.98 µM | [9] 3.9 µM | [11] 5.95 µM | [10] 7.57 µM
not listed: [13] | [14] | [15]
inactive: all other assays above

CCOCCO
not listed: [9] | [10] | [11] | [12] | [14] | [15]
inactive: all other assays above

CCc1cc(SCc2sc(-c3ccc(C(F)(F)F)cc3)nc2CN2CCN(c3ccc(OC)cc3)CC2)ccc1OCC(=O)O
active: [1] 24.7 µM | CD38, CD38 (gene 952) 10.3 µM | CD40, CD40 (gene 958) 11.7 µM | CD69, CD69 (gene 969) 15.1 µM | [2] 11.4 µM | [3] 12.2 µM | [4] 14.1 µM | [5] 21.5 µM | [8] 20 µM | [6] 9.97 µM
inactive: [11] | [14]

CC[C@H]1CC[C@H](NCc2cc3c(cc2OC)[C@H]2C[C@H]2C(=O)N3C)[C@H](c2ccccc2)N1
inactive: CD38, CD38 (gene 952) | CD40, CD40 (gene 958) | CD69, CD69 (gene 969) | [2] | [3] | [4] | [5] | [8] | [6]

CC(C)c1cccc(C(C)C)c1N1C(=O)c2ccc(O)cc2C1=O
active: [1] 10.1 µM | CD38, CD38 (gene 952) 13.6 µM | CD40, CD40 (gene 958) 18.9 µM | CD69, CD69 (gene 969) 19.1 µM | [2] 37.1 µM | [3] 30.9 µM | [4] 32 µM | [6] 20 µM | [7] 19.3 µM | [11] 4.78 µM | [14] 13.6 µM | [10] 5.11 µM
inactive: [5] | [8] | [9] | [12]

Nc1nc2ncc(CNc3ccc(C(=O)N[C@@H](CCC(=O)O)C(=O)O)cc3)nc2c(=O)[nH]1
not listed: [7] | [9] | [10] | [11] | [14] | [15]
inactive: all other assays above

CC(=O)OCCC(C)C
active: [11] 8.59 µM
not listed: [10] | [12] | [13]
inactive: all other assays above

CC1(C)C(=O)N(Br)C(=O)N1Br
inactive: CD38, CD38 (gene 952) | CD40, CD40 (gene 958) | CD69, CD69 (gene 969) | [2] | [3] | [4] | [5] | [8] | [6]

Cc1ccc(S(=O)(=O)O)cc1C
inactive: CD38, CD38 (gene 952) | CD40, CD40 (gene 958) | CD69, CD69 (gene 969) | [2] | [3] | [4] | [5] | [8] | [6]
